Experimental data as given in PubChem BioAssay (NCATS).
Inconclusive results are not listed. A call without a number means that no potency is given here. Activity calls are given as the source filed them. The call rests on the fitted dose curve; in most records, active means well fitted curve in the direction sought with a large enough effect; inconclusive means small, poorly fitted or top-dose-only effect, or another doubt; inactive means no such curve, though single readings can be large; an effect the other way counts as inactive or inconclusive.

Tests used:
[1] = biological target: Parathyroid hormone/parathyroid hormone-related peptide receptor (Homo sapiens) (UniProt Q03431); experiment: qHTS for PTHR1 Agonists: Optimization Screen against the NCGC LOPAC library (AID 1347079);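 further: GloSensor cAMP luminescence in HEK-293 GP2 cells expressing human PTHR1 with IBMX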
In short: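 Agonist readout: GloSensor cAMP luminescence, read after 15 min at room temperature. HEK-293-derived GP2 line carries PTHR1; compounds tested as a titration for 1 hr at 37C in presence of IBMX. M-PTH (1-15) served as control.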

[2] = qHTS of pediatric cancer cell lines to identify multiple opportunities for drug repurposing: Primary screen for TC32 cells (AID 1347089); further: nearly all actives have a fitted effect of over 60% in size
In short: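 Luminescent ATP read-out (CellTiter-Glo) of metabolically active TC32 cells after 48 h exposure. Concentration-response curves came from 11-point (MIPE, 0.78 nM–46 µM) or 8-point (NPC, 0.59 nM–46 µM) primary titrations; follow-up used 11 points.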

[3] = qHTS of pediatric cancer cell lines to identify multiple opportunities for drug repurposing: Primary screen for DAOY cells (AID 1347090); further: series mostly up to about 46 µM; nearly all actives have a fitted effect of over 55% in size
In short: (§1)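 Viability measured as metabolically active cells via CellTiter-Glo luminescence following 48 hours of compound exposure, 11-point dilutions in confirmatory testing. 500-1,000 cells/well plated 5 hours before dosing; controls were DMSO and 2.3 µM bortezomib.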

[4] = qHTS of pediatric cancer cell lines to identify multiple opportunities for drug repurposing: Primary screen for SJ-GBM2 cells (AID 1347091)
In short: as §1

[5] = qHTS of pediatric cancer cell lines to identify multiple opportunities for drug repurposing: Primary screen for SK-N-MC cells (AID 1347093); further: potency means the concentration at half of the fitted maximal effect
In short: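 Metabolically active cells were quantified by ATP-dependent luminescence (CellTiter-Glo, 15 min at room temperature) following 48 h treatment. Cells had been plated at 500-1,000 per well and settled for 5 h beforehand.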

[6] = qHTS of pediatric cancer cell lines to identify multiple opportunities for drug repurposing: Primary screen for BT-37 cells (AID 1347094); further: series mostly up to about 57 µM
In short: (§2)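 Cells seeded at 500-1,000 cells/well in growth media, rested 5 hours at 37 degrees C, 5% CO2, then dosed; MIPE compounds at 11-point (from 0.78 nM) and NPC at 8-point (from 0.59 nM) final concentrations. Viability by CellTiter-Glo luminescence after 48 hours.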

[7] = qHTS of pediatric cancer cell lines to identify multiple opportunities for drug repurposing: Primary screen for NB-EBc1 cells (AID 1347095)
In short: as §2

[8] = qHTS of pediatric cancer cell lines to identify multiple opportunities for drug repurposing: Primary screen for U-2 OS cells (AID 1347096); further: nearly all actives have a fitted effect of over 50% in size
In short: (§3)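 Viability after 48 h compound treatment at 37C, 500-1,000 cells/well, read as ATP luminescence with CellTiter-Glo. Primary screens used 11-point (MIPE, 0.78 nM-46 µM) or 8-point (NPC, 0.59 nM-46 µM) final concentrations; follow-up screens used 11-point dilutions.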

[9] = qHTS of pediatric cancer cell lines to identify multiple opportunities for drug repurposing: Primary screen for Saos-2 cells (AID 1347097); further: nearly all actives have a fitted effect of over 40% in size; further: potency means the concentration at half of the fitted maximal effect
In short: as §2

[10] = qHTS of pediatric cancer cell lines to identify multiple opportunities for drug repurposing: Primary screen for SK-N-SH cells (AID 1347098);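 further: DMSO served as neutral control and bortezomib at 2.3 µM as positive control; nearly all actives have a fitted effect of over 65% in size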
In short: (§4)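 Cells (500-1,000/well) rested 5 h, then received compounds for 48 h; metabolically active cells were measured by CellTiter-Glo luminescence. Final concentrations spanned up to 46 µM (MIPE, 11-point) or 0.59 nM-46 µM (NPC, 8-point) in primary screens, 11-point in follow-ups.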

[11] = qHTS of pediatric cancer cell lines to identify multiple opportunities for drug repurposing: Primary screen for LAN-5 cells (AID 1347100)
In short: as §3

[12] = qHTS of pediatric cancer cell lines to identify multiple opportunities for drug repurposing: Primary screen for BT-12 cells (AID 1347101); further: nearly all actives have a fitted effect of over 25% in size; further: potency means the concentration at half of the fitted maximal effect
In short: as §4

[13] = qHTS of pediatric cancer cell lines to identify multiple opportunities for drug repurposing: Primary screen for Rh18 cells (AID 1347102); further: nearly all actives have a fitted effect of over 65% in size
In short: as §3

[14] = qHTS of pediatric cancer cell lines to identify multiple opportunities for drug repurposing: Primary screen for OHS-50 cells (AID 1347103); further: nearly all actives have a fitted effect of over 40% in size; further: potency means the concentration at half of the fitted maximal effect
In short: as §4

[15] = qHTS of pediatric cancer cell lines to identify multiple opportunities for drug repurposing: Primary screen for RD cells (AID 1347104); further: nearly all actives have a fitted effect of over 55% in size
In short: as §2

[16] = qHTS of pediatric cancer cell lines to identify multiple opportunities for drug repurposing: Primary screen for MG 63 (6-TG R) cells (AID 1347105); further: nearly all actives have a fitted effect of over 50% in size
In short: as §2

[17] = qHTS of pediatric cancer cell lines to identify multiple opportunities for drug repurposing: Primary screen for control Hh wild type fibroblast cells (AID 1347106);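 further: series mostly up to about 46 µM; a drop in luminescence marks cytotoxicity and a rise apparent proliferation; nearly all actives have a fitted effect of over 55% in size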
In short: as §3

[18] = qHTS of pediatric cancer cell lines to identify multiple opportunities for drug repurposing: Primary screen for Rh30 cells (AID 1347107); further: series mostly up to about 46 µM; nearly all actives have a fitted effect of over 75% in size
In short: as §3

[19] = qHTS of pediatric cancer cell lines to identify multiple opportunities for drug repurposing: Primary screen for A673 cells (AID 1347092); further: nearly all actives have a fitted effect of over 45% in size
In short: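 Cell viability of A673 measured by CellTiter-Glo ATP luminescence after 48 hours compound exposure. Dilution series spanned 0.78 nM to 46 µM (MIPE, 11-point) or 0.59 nM to 46 µM (NPC, 8-point); bortezomib 2.3 uM positive control.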

[20] = qHTS of pediatric cancer cell lines to identify multiple opportunities for drug repurposing: Primary screen for NB1643 cells (AID 1347099); further: nearly all actives have a fitted effect of over 50% in size
In short: as §2

Sequence of Parathyroid hormone/parathyroid hormone-related peptide receptor (Homo sapiens) (Q03431 whole entry, looked up): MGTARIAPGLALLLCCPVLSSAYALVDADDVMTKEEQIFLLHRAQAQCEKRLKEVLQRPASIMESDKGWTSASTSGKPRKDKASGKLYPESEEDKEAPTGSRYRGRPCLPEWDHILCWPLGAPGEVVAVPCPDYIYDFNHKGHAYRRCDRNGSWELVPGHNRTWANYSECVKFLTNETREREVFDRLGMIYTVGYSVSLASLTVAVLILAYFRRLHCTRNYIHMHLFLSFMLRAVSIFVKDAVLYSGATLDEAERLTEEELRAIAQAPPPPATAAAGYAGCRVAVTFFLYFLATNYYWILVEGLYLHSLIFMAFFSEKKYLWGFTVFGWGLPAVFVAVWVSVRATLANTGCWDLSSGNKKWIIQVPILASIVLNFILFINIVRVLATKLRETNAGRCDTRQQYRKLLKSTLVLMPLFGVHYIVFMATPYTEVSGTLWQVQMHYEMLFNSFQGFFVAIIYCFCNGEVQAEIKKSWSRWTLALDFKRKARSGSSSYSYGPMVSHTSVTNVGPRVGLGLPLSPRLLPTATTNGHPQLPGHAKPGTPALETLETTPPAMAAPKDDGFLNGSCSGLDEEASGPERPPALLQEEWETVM

Row | Structure (SMILES) | outcome [1] | Potency [2] | Potency [3] | Potency [4] | Potency [5] | Potency [6] | Potency [7] | Potency [8] | Potency [9] | Potency [10] | Potency [11] | Potency [12] | Potency [13] | Potency [14] | Potency [15] | Potency [16] | Potency [17] | Potency [18] | Potency [19] | Potency [20]
1 | CCn1cc(C(=O)O)c(=O)c2ccc(C)nc21 | inactive | inactive | inactive | inactive | inactive | inactive | inactive | inactive | inactive | inactive | inactive | inactive | inactive | inactive | inactive | inactive | inactive | inactive | – | –
2 | CC(=O)c1ccc(S(=O)(=O)NC(=O)NC2CCCCC2)cc1 | inactive | inactive | inactive | inactive | – | inactive | inactive | inactive | inactive | inactive | inactive | inactive | inactive | inactive | inactive | inactive | inactive | inactive | inactive | –
3 | CCN(CC)CCOC(=O)c1ccc(N)cc1 | inactive | inactive | inactive | inactive | – | inactive | inactive | inactive | inactive | inactive | inactive | inactive | – | inactive | inactive | inactive | inactive | inactive | – | inactive
4 | CCCCCN(C)CCC(O)(P(=O)(O)O)P(=O)(O)O | inactive | inactive | inactive | inactive | – | inactive | inactive | inactive | inactive | inactive | inactive | inactive | – | inactive | inactive | inactive | inactive | inactive | – | –
5 | CCCNC(=O)NS(=O)(=O)c1ccc(Cl)cc1 | inactive | inactive | inactive | inactive | – | inactive | inactive | inactive | inactive | inactive | inactive | inactive | inactive | inactive | inactive | inactive | inactive | inactive | inactive | inactive
6 | O=C1NCC2(CCN(CCc3ccccc3)CC2)O1 | inactive | inactive | inactive | inactive | inactive | inactive | inactive | inactive | inactive | inactive | inactive | inactive | inactive | inactive | inactive | inactive | inactive | inactive | – | inactive
7 | COc1ccc(Cc2nccc3cc(OC)c(OC)cc23)cc1OC | inactive | – | – | – | – | – | – | – | – | – | – | – | – | – | – | – | – | – | – | –
8 | CC(=O)O[C@]1(C(C)=O)CC[C@H]2[C@@H]3C=C(Cl)C4=CC(=O)[C@@H]5C[C@@H]5[C@]4(C)[C@H]3CC[C@@]21C | inactive | inactive | – | inactive | – | – | inactive | inactive | 26.6 µM (active) | – | inactive | 12.3 µM (active) | – | 34.7 µM (active) | – | inactive | inactive | – | – | inactive
9 | CC(=O)N[C@@H](CS)C(=O)O | inactive | inactive | inactive | inactive | – | inactive | inactive | inactive | inactive | inactive | inactive | inactive | inactive | inactive | inactive | inactive | inactive | – | inactive | inactive
10 | CC(C)OC(=O)C(C)(C)Oc1ccc(C(=O)c2ccc(Cl)cc2)cc1 | inactive | inactive | inactive | – | 20.9 µM (active) | – | – | inactive | inactive | inactive | inactive | – | inactive | – | inactive | inactive | inactive | – | inactive | –
11 | NC(N)=Nc1nc(CSCC/C(N)=N/S(N)(=O)=O)cs1 | inactive | inactive | inactive | inactive | inactive | inactive | inactive | inactive | inactive | inactive | inactive | inactive | inactive | inactive | inactive | inactive | inactive | inactive | inactive | inactive
12 | Cc1cccc(C)c1OCC(C)N (configuration not stated) | inactive | inactive | inactive | inactive | – | inactive | inactive | inactive | – | inactive | inactive | inactive | inactive | inactive | inactive | inactive | inactive | inactive | inactive | inactive
13 | O=C1NC(=O)C(c2ccccc2)(c2ccccc2)N1 | inactive | inactive | inactive | inactive | inactive | inactive | inactive | inactive | inactive | inactive | inactive | inactive | inactive | inactive | inactive | inactive | inactive | inactive | inactive | inactive
14 | O=C(O)CCc1nc(-c2ccccc2)c(-c2ccccc2)o1 | inactive | – | inactive | inactive | inactive | inactive | inactive | inactive | inactive | inactive | inactive | – | inactive | inactive | inactive | inactive | inactive | inactive | inactive | inactive
